This is part of a sample that, as a whole, favours compounds with a hit. Of some 83,000 tested, about 20% had one in any assay.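 For each line, cells grew in 96-well plates with the test compound present at a single concentration for 48 hours.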 Values without a mark were called inactive. The source made the active and inactive calls.

For this test, the system named is EKVX NSCLC. Briefly: NCI-60 one-dose screen, 48 h (100 = growth as untreated, 0 = no growth, -100 = all killed). To be noted: 10 µM unless noted. On the procedure:
Growth inhibition of the EKVX human Non-Small Cell Lung tumor cell line is measured as a screen for anti-cancer activity. Cells are grown in 96 well plates and exposed to the test compound for 48 hours. Compounds are tested at a single concentration, which is 10^-5 M for most compounds. The reported endpoint is percent growth (GI% or GIPRCNT), where numbers from 0 - 100% represent growth inhibition, and numbers from -100% - 0 represent cell death. For example, a value of 40 represents 60% growth inhibition. A value of 0 means no net growth occurred over the course of the experiment. A value of -40 indicates 40% of cells at the beginning of the experiment died by the end of the experiment. A value of -100 means all cells are dead at the end of the experiment.
NCI-60 Human Tumor Cell Lines Screen was performed using the standard one-dose NCI protocol, which is described in more detail at https://dtp.cancer.gov/discovery_development/nci-60/default.htm.
Compounds with GIPRCNT values below 10 were considered active. Activity score was based on GIPRCNT using the following formula: […]
Score is 0 for GIPRCNT values of 100 or above, 50 for GIPRCNT values of 0, and 100 for GIPRCNT values of -100.
Turning to `CN[C@]12CC3(C=CC(=O)C=C3)O[C@@]1(Cc1ccc(OC)cc1)N(C)C(=O)N2`, the growth was 96%.

For the compound `CCOC(=O)c1cc2c(=O)oc3ccccc3c2oc1=O`, the growth was 111%.

As to `CC(C)=NNc1ccccn1`, the growth is 18.8%.

With `COc1ccc(C2=Nc3c/c(=C\c4c(O)[nH]c5ccc(Cl)cc45)ccc3=N2)cc1`, the growth is 56.6%.

Regarding `COc1ccc(/C=C2\COc3ccc(O)c(O)c3C2=O)cc1`, the growth was 48%.

For `CCOc1nc(-c2ccccc2)cc2c(O)c(C(=O)NN)[nH]c(=O)c12`, the growth is 108%.

As to `CC(C)c1ccc(NC(=O)Nc2ccc(NC(=O)CCCC(=O)NOCc3ccccc3)cc2)cc1`, the growth is 105%.

Turning to `CC(=O)N(N=Nc1ccccc1)c1cccc2ccccc12`, the growth is 101%.

For the compound `O=C1C(Cl)=C(Oc2ccccc2)C(=O)c2ccccc21`, the growth was 87.2%.

Consider `COc1cc(NC(C)CCCNC(C)C)c2ncccc2c1OC` (stereo not given), for which the growth was 105%.

For `C=C(C)[C@@H]1CC[C@]2(C)[C@H](CC=C3[C@@H]4[C@H](C)[C@@H](C)CC[C@]4(CO)CC[C@]32C)[C@@]1(C)CCCN`, the growth is 74.1%.

`O=C(CCc1nnc(Cn2cnc3nc[nH]c3c2=O)o1)c1nc2ncccc2[nH]1`: the growth was 102%.

As to `C#Cc1ccc(NC(=O)c2ccc(/C=C/C(=O)c3nccn3C)cc2)cc1`, the growth is -75.4% (active).

With `CCN(CC)c1nc(SCc2ccccc2Cl)ncc1C`, the growth was 101%.

With `CO[C@H]1/C=C(/C)CCC[C@H](C)[C@H](O)[C@@H](C)C(=O)C(C)(C)[C@@H](O)CC(=O)O[C@@H]1/C(C)=C/c1csc(C)n1`, the growth is 34%.

Regarding `Fc1cccc(CNc2c3ccccc3nc3ccccc23)c1F`, the growth is 62.9%.

Take `COC(=O)[C@H]1CCCN1C[C@@H](O)CN1C(=O)/C(=C\c2cc(OC)c(OC)c(OC)c2)c2ccccc21`: the growth was 104%.

For `CCN(CC)c1ccc(/C=C/C(=O)c2ccc(Nc3nc(Nc4ccccc4)nc(Nc4ccccc4)n3)cc2)cc1`, the growth was 31.5%.

Regarding `CCNc1cc(-c2cccc(OC(F)(F)F)c2)nc2ccc(N3CCCC3)cc12`, the growth is 17.1%.

Consider `C#CCOc1ccc2ncnc(Nc3ccc(NC(=O)CCl)cc3)c2c1`, for which the growth is -0.0323% (active).

Take `CC(=O)Nc1nc2ccc(NS(=O)(=O)c3cccc4c(N(C)C)cccc34)cc2[nH]1`: the growth is 75.9%.

For `CN1CCN(c2ccc(C(=O)Nc3cccc(C#Cc4cccc5[nH]nc(N)c45)c3)cc2C(F)(F)F)CC1`, the growth was 17.1%.

Consider `Brc1c2c(c(Br)c3ccccc13)CCCC2`, for which the growth was 97.2%.

As for `N#Cc1c(-c2ccc(Cl)cc2)nc(NN=Cc2cccc(O)c2)nc1N1CCOCC1`, the growth was 66.6%.

In the case of `N#Cc1c(-c2ccccc2)cc(-c2ccccc2)n(CCCCCC(=O)Nc2ccccc2N)c1=O`, the growth is 50.8%.

Take `Cc1cnc(C(=O)NNc2nc3sc4c(c3c(=O)n2C)C(C)CCC4)cn1` (stereo not given): the growth is 6.08% (active).

Take `O=C(Cn1cc(CN2CCCCCC2)nn1)Nc1ccc2c(ccn2Cc2ccccc2)c1`: the growth is 96.1%.

As for `Cc1ccc(-c2nc3nc(-c4ccccc4)nc(N4CCNCC4)c3o2)cc1`, the growth was -65.5% (active).

`COc1ccc(C2c3sc4c(F)cccc4c3Oc3nc[nH]c(=O)c32)cc1` (stereo not given): the growth was 71.2%.

As for `Cc1ccc(CNc2ccc(Cl)cc2NCc2ccc(C)c(O)c2)cc1O`, the growth is 80.2%.

On to `COC(=O)CNC(=O)[C@H](Cc1ccccc1)NCc1ccncc1`, for which the growth was 99.5%.

In the case of `Clc1ccc(Nc2nnc(COc3ccccc3)c3ccccc23)cc1`, the growth was 6.53% (active).

As to `CN1C(=O)/C(=C/c2cn(-c3ccccc3)nc2-c2ccccc2)SC1=S`, the growth was 102%.

Regarding `OCCNCCCOc1ccc2ncnc(Nc3ccc(Oc4cccc(C(F)(F)F)c4)c(Cl)c3)c2c1`, the growth was 27%.

With `CC1(c2ccccc2O)NN=C(/N=C/c2cccc([N+](=O)[O-])c2)N1C(Cc1c[nH]c2ccccc12)C(=O)O` (stereo not given), the growth was 77.6%.

Consider `CCCC(=O)NC(c1ccc2c(c1)OCO2)c1ccc2cccnc2c1O` (stereo not given), for which the growth is 19.1%.

As for `CC(C)(C)n1cc(-c2ccnc(NCCCNS(=O)(=O)c3ccc(F)cc3)c2)c(-c2cccc(F)c2)n1`, the growth is 57.3%.

For `CCOC(=O)c1cn2ncnc(Oc3ccc(NC(=O)NC4CCCCC4)c(Cl)c3)c2c1C`, the growth is 74.3%.

Take `Fc1cc(F)cc(C(c2c[nH]c3ccccc23)c2c[nH]c3ccccc23)c1`: the growth is 80.6%.

As to `COc1cc(-c2cc(-c3ccc(N(C)C)cc3)nc(N3CCC(O)CC3)c2C#N)cc(OC)c1OC`, the growth was 21.7%.

These data come from PubChem BioAssay (NCI).
